The values below come from PubChem BioAssay (NCATS).

Inconclusive results are not listed. Entries that show only a call come without a potency. The source made the active and inactive calls. The call rests on the fitted dose curve; in most records, active means well fitted inhibition curve with a large enough effect; inconclusive means small, poorly fitted or top-dose-only effect; inactive means flat fitted curve, though single readings scatter.
Potency means the concentration at half of the fitted maximal effect.

In one experiment the test system is SC27B. The experiment in a line: qHTS profiling for inhibitors of Plasmodium falciparum proliferation (AID 504749). Further: nearly all actives have a fitted effect of over 60% in size. As to conditions: P. falciparum in erythrocytes, SYBR Green DNA, 72 h; series mostly up to 28.7 µM. The method, boiled down:
(§1)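 Three-day growth assay of blood-stage parasites in erythrocytes (0.3% parasitemia, 2.5% hematocrit) at 37 C, 5% CO2, quantified by SYBR Green DNA staining after overnight detergent lysis.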
For orientation: In qHTS, concentration-response curves come from the screen itself.
On to `CCCCCCCCCCCCCCNCCO`, for which the Potency result was “inactive”.
The same measure, in the same setting: the value for `C=CCc1ccc(O)c(OC)c1` was “inactive”.
The same measure, in the same setting: as for `CCN(CC)CCOC(=O)C(c1ccccc1)C1CCCCC1` (configuration not stated), the entry is “inactive”; as for `CNCCC(Oc1ccccc1C)c1ccccc1` (configuration not stated), “inactive”; as for `CN(C(=O)CN(CCO)CC(=O)N(C)C(C)(C)Cc1ccccc1)C(C)(C)Cc1ccccc1`, “inactive”.
On the same count and under the same terms, the value for `O=C1OC(c2ccc(O)cc2)(c2ccc(O)cc2)c2ccccc21` was “inactive”; that for `O=S1(=O)c2cccc3cccc(c23)N1CCCN1CCN(c2ccc(F)cc2)CC1` was “inactive”.
On to `CCOc1ccc(Cc2nccc3cc(OCC)c(OCC)cc23)cc1OCC`, for which the Potency entry was “inactive”.
Still for that read-out and setting: as for `c1ccc(OCc2ccc(CCCN3CCOCC3)cc2)cc1`, the entry is “inactive”.
The same measure, in the same setting: as for `CN1CCC(=C2c3ccccc3Sc3ccccc32)CC1`, the figure is 11.2 µM (active).
The same measure, in the same setting: as for `C[C@@H](CN(C)C)CN1c2ccccc2Sc2ccccc21`, the entry is “inactive”.
Consider `CN1C2CCC1CC(OC(=O)c1c[nH]c3ccccc13)C2` (configuration not stated), for which the Potency entry was “inactive”.
The same measure, in the same setting: as for `CC[N+](CC)(CCNC(=O)C(=O)NCC[N+](CC)(CC)Cc1ccccc1Cl)Cc1ccccc1Cl`, the figure is 3.98 µM (active); as for `O=C(CCN1CCC(c2ccccc2)C1)c1ccc2c(c1)OCCO2` (configuration not stated), “inactive”.
`Cc1ccc(O)c2ncccc12`: the Potency entry is “inactive”.
Still for that read-out and setting: the value for `Oc1c(I)cc(I)c2cccnc12` was “inactive”; that for `CCN(CCCc1ccccc1)CCCc1ccccc1` was “inactive”.
Still for that read-out and setting: as for `Cc1cc(N)c2cc(NC(=O)Nc3ccc4nc(C)cc(N)c4c3)ccc2n1`, the figure is 12.6 µM (active).
Still for that read-out and setting: as for `C[C@@H]1C[C@H]2[C@@H]3CCC4=CC(=O)C=C[C@]4(C)[C@@]3(F)[C@@H](O)C[C@]2(C)[C@H]1C(=O)CO`, the entry is “inactive”; as for `CC(=O)c1ccc2c(c1)N(CCCN1CCC(CCO)CC1)c1ccccc1S2`, “inactive”.
For `CCN(CC)CCNC(=O)COc1ccc(Cl)cc1`, the Potency is 11.2 µM (active).
Still for that read-out and setting: the value for `OCc1ccccc1O` was “inactive”; that for `CC(=O)Nc1c(I)cc(I)c(C(=O)O)c1I` was “inactive”; that for `COc1cc2c(cc1OC)C(C(C(=O)N(CCc1ccc(OC)c(OC)c1OC)CCc1ccc(OC)c(OC)c1OC)c1ccccc1)=NCC2` (configuration not stated) was 2.24 µM (active).
Same read-out and setting: the value for `O=C1[C@H]2CCCC[C@H]2C(=O)N1CCCCN1CCN(c2nsc3ccccc23)CC1` was “inactive”.

Another experiment deals with TAB109. The description is as above. As to conditions: P. falciparum in erythrocytes, SYBR Green DNA, 72 h; series mostly up to 28.7 µM. The method, boiled down:
as §1
For the compound `CCCCCCCCCCCCCCNCCO`, the Potency entry was “inactive”.
Take `C=CCc1ccc(O)c(OC)c1`: the Potency result was “inactive”.
The same measure, in the same setting: the value for `CCN(CC)CCOC(=O)C(c1ccccc1)C1CCCCC1` (configuration not stated) was “inactive”.
For `CNCCC(Oc1ccccc1C)c1ccccc1` (configuration not stated), the Potency entry is “inactive”.
Same read-out and setting: the value for `CN(C(=O)CN(CCO)CC(=O)N(C)C(C)(C)Cc1ccccc1)C(C)(C)Cc1ccccc1` was “inactive”.
The same measure, in the same setting: as for `O=C1OC(c2ccc(O)cc2)(c2ccc(O)cc2)c2ccccc21`, the entry is “inactive”; as for `C#C[C@]1(O)CC[C@H]2[C@@H]3CCc4cc(OC5CCCC5)ccc4[C@H]3CC[C@@]21C`, “inactive”; as for `O=S1(=O)c2cccc3cccc(c23)N1CCCN1CCN(c2ccc(F)cc2)CC1`, “inactive”.
Consider `CCOc1ccc(Cc2nccc3cc(OCC)c(OCC)cc23)cc1OCC`, for which the Potency result was “inactive”.
The same measure, in the same setting: as for `c1ccc(OCc2ccc(CCCN3CCOCC3)cc2)cc1`, the entry is “inactive”; as for `CN1CCC(=C2c3ccccc3Sc3ccccc32)CC1`, 11.2 µM (active).
On the same count and under the same terms, the value for `C[C@@H](CN(C)C)CN1c2ccccc2Sc2ccccc21` was “inactive”; that for `CC(C)=CCC1C(=O)N(c2ccccc2)N(c2ccccc2)C1=O` was “inactive”.
Same read-out and setting: as for `O=C(N/N=C/c1ccccc1O)c1ccncc1`, the figure is 12.6 µM (active); as for `CN1C2CCC1CC(OC(=O)c1c[nH]c3ccccc13)C2` (configuration not stated), “inactive”.
On to `CC/C(=C(/CC)c1ccc(O)cc1)c1ccc(O)cc1`, for which the Potency result was “inactive”.
Still for that read-out and setting: the value for `CC[N+](CC)(CCNC(=O)C(=O)NCC[N+](CC)(CC)Cc1ccccc1Cl)Cc1ccccc1Cl` was 1.41 µM (active); that for `O=C(CCN1CCC(c2ccccc2)C1)c1ccc2c(c1)OCCO2` (configuration not stated) was “inactive”.
Still for that read-out and setting: the value for `Cc1cc(N)c2cc(NC(=O)Nc3ccc4nc(C)cc(N)c4c3)ccc2n1` was 12.6 µM (active); that for `C[C@@H]1C[C@H]2[C@@H]3CCC4=CC(=O)C=C[C@]4(C)[C@@]3(F)[C@@H](O)C[C@]2(C)[C@H]1C(=O)CO` was “inactive”; that for `CC(=O)c1ccc2c(c1)N(CCCN1CCC(CCO)CC1)c1ccccc1S2` was “inactive”.
Take `Oc1c(I)cc(Cl)c2cccnc12`: the Potency was 12.6 µM (active).
The same measure, in the same setting: as for `OCc1ccccc1O`, the entry is “inactive”; as for `CC(=O)Nc1c(I)cc(I)c(C(=O)O)c1I`, “inactive”.
The same measure, in the same setting: the value for `COc1cc2c(cc1OC)C(C(C(=O)N(CCc1ccc(OC)c(OC)c1OC)CCc1ccc(OC)c(OC)c1OC)c1ccccc1)=NCC2` (configuration not stated) was 3.16 µM (active); that for `O=C1[C@H]2CCCC[C@H]2C(=O)N1CCCCN1CCN(c2nsc3ccccc23)CC1` was “inactive”; that for `C[C@@H]1CN(CCCn2c3ccccc3c3ccccc32)C[C@H](C)N1` was 11.2 µM (active).
